About 83,000 compounds went through this panel and 20% of them were active in at least one assay; those are over-represented in the sample as a whole.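 The test compound was applied at a single concentration to cells in 96-well plates for 48 hours, and percent growth was recorded.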 Activity calls are given as the source filed them. Rule for the calls: active = growth percent below 10; inactive = the rest.
Key:
Assay in all cases: NCI-60 one-dose screen, 48 h (100 = growth as untreated, 0 = no growth, -100 = all killed)
Conditions in all cases: 10 µM unless noted
[1] = tested on: MOLT-4 leukemia
[2] = tested on: SR leukemia
[3] = tested on: RPMI-8226 leukemia
[4] = tested on: OVCAR-8 ovarian
[5] = tested on: OVCAR-5 ovarian
[6] = tested on: OVCAR-4 ovarian
[7] = tested on: SK-OV-3 ovarian
[8] = tested on: IGROV1 ovarian
[9] = tested on: OVCAR-3 ovarian
[10] = tested on: HS 578T breast

Measured: growth

CC[C@H](C)[C@H](NC(=O)c1nccn1C)C(=O)N(C)[C@H](C[C@@H](OC(C)=O)c1nc(C(=O)N[C@@H](Cc2ccccc2)C[C@H](C)C(=O)OC)cs1)C(C)C
inactive: [1] 15.9% | [2] 14.2% | [3] 24.6% | [4] 16.3% | [5] 38% | [6] 48.4% | [7] 19.4% | [8] 35.6% | [10] 20.6%
active: [9] -19.8%

O=C(CCCC1CCCCC1)OCC(Cl)(Cl)Cl
inactive: [1] 107% | [2] 103% | [3] 95.7% | [4] 110% | [5] 120% | [6] 105% | [7] 101% | [8] 106% | [9] 104% | [10] 103%

COC(=O)[C@@H](C)C[C@H](Cc1ccccc1)NC(=O)c1nc([C@@H](C[C@H](C(C)C)N(C)C(=O)[C@@H](NC(=O)[C@H]2CC(=O)CCN2C)C(C)C)OC(C)=O)sc1C(C)C
inactive: [1] 15% | [2] 10.9% | [5] 35.5% | [6] 45.8% | [7] 29.1% | [8] 14.4%
active: [3] -3.35% | [4] 8.46% | [9] -15.6% | [10] 9.66%

CC[C@H](C)[C@H](NC(=O)[C@H]1CCCCN1C)C(=O)N(C)[C@H](C[C@@H](OC(C)=O)c1cccc(C(=O)N[C@@H](Cc2ccccc2)C[C@H](C)C(=O)O)n1)C(C)C
inactive: [1] 17.8% | [2] 18% | [3] 22.7% | [4] 17.7% | [5] 52% | [6] 34.7% | [8] 25.7% | [10] 28.1%
active: [7] 8.71% | [9] -27.7%

O=C1NC(=O)C(=Cc2cn(CCCCCCn3c4ccccc4c(=O)c4ccccc43)c3ccccc23)C(=O)N1
inactive: [1] 63.2% | [2] 93.5% | [3] 76.2% | [4] 91.8% | [5] 22.6% | [6] 85.8% | [7] 77.5% | [8] 79.2% | [9] 99.2% | [10] 103%

CC(=O)O[C@@H]1CC[C@]2(C)[C@H]3CC[C@]4(C)C(=O)CC[C@H]4[C@@H]3C[C@@H]3SC(N)=N[C@@]32C1
inactive: [1] 45.6% | [2] 31.7% | [3] 48.4% | [4] 76.8% | [5] 98.7% | [6] 84% | [7] 79.1% | [8] 67.3% | [9] 36.2% | [10] 54.5%

CC[C@H](C)[C@@H]([C@@H](CC(=O)N1CCC[C@H]1[C@H](OC)[C@@H](C)C(=O)N[C@H](C)[C@@H](O)c1ccccc1)OC)N(C)C(=O)[C@@H](NC(=O)[C@@H](NC)C(C)C)C(C)C
active: [9] -13.9%
inactive: [1] 18.3% | [2] 13.8% | [3] 26.5% | [4] 21% | [5] 60.9% | [6] 36.2% | [7] 14.1% | [8] 18.1% | [10] 28.9%

CCCCCCCCCCCCCCCCCC1OC[C@H](COC(=O)O[C@@H](C(=O)O[C@H]2C[C@@]3(O)[C@@H](OC(=O)c4ccccc4)[C@@H]4[C@]5(OC(C)=O)CO[C@@H]5C[C@H](O)[C@@]4(C)C(=O)[C@H](OC(C)=O)C(=C2C)C3(C)C)[C@@H](NC(=O)c2ccccc2)c2ccccc2)O1 (stereo not given in full)
inactive: [1] 55.1% | [2] 44.9% | [3] 17.5% | [4] 61.5% | [5] 41.5% | [6] 75.5% | [7] 62.8% | [8] 42.9% | [9] 31.9% | [10] 60.7%

C1CCC2(CC1)OOCNCOO2
inactive: [1] 77.9% | [2] 62.8% | [3] 102% | [4] 101% | [5] 109% | [6] 112% | [7] 105% | [8] 104% | [9] 103% | [10] 115%

CC(=O)C(c1c(O)c2ccccc2oc1=O)c1cc(=O)oc2c1ccc1ccccc12 (stereo not given)
inactive: [1] 90.2% | [2] 92.5% | [3] 94% | [4] 99.4% | [5] 99.4% | [6] 101% | [7] 94.6% | [8] 106% | [9] 110% | [10] 91.5%

CC[C@H](C)[C@H](NC(=O)[C@H]1CCCCN1C)C(=O)N(C)[C@H](CC(=O)c1nc(C(=O)N[C@@H](Cc2ccccc2)C[C@H](C)C(=O)O)cs1)C(C)C
inactive: [1] 64.4% | [2] 27.8% | [3] 43.2% | [4] 96.9% | [5] 107% | [6] 106% | [7] 91.5% | [8] 76.5% | [9] 55.8% | [10] 72.2%

Source: PubChem BioAssay (NCI)
